# Reference: the supplement of paper PMC6555819
# Key:
# Experiment in all cases: PBM binding z-score (relative to random genomic background probes); higher = stronger binding; sequences stand for … in GC…GCGATTGACAGCGTAGAATGAAGG
# [1] = system: PPARg:RXRa DBDmut IVT, anti-RXR (DBD mutation: RXRa K156A/R161A, NR concentration 270 nM, RXRa partner concentration 90 nM)
# How it was run: (§1)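 For binding z-scores, the reference was random background probes on custom Agilent 4×180K protein-binding microarrays. These arrays were incubated 1 h with ligand-free nuclear receptor dimers in PBS pH 7.4, 2% milk, 0.02% Triton X-100, 1 mM DTT, 0.2 mg/mL BSA and 0.4 mg/ml salmon testes DNA. Fluorescence was scanned after antibody detection of each partner (one per run) and regression-normalized.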
# [2] = system: PPARg:RXRa IVT, anti-PPARg (NR concentration 270 nM, RXRa partner concentration 90 nM)
# How it was run: as §1
# [3] = system: PPARg DBDmut:RXRa IVT, anti-PPARg (DBD mutation: PPARg1 K132A/R137A, NR concentration 270 nM, RXRa partner concentration 90 nM)
# How it was run: as §1
# [4] = system: PPARg DBDmut IVT, anti-PPARg (DBD mutation: PPARg1 K132A/R137A, NR concentration 270 nM)
# How it was run: as §1
# [5] = system: PPARg homodimer (NR concentration 180 nM)
# How it was run: as §1
# [6] = system: PXR:RXRa (NR concentration 270 nM, RXRa partner concentration 90 nM)
# How it was run: as §1
# [7] = system: PXR homodimer (NR concentration 270 nM)
# How it was run: as §1
# [8] = system: RARa:RXR (NR concentration 270 nM, RXRa partner concentration 90 nM)
# How it was run: as §1
# [9] = system: RARa homodimer (NR concentration 270 nM)
# How it was run: as §1
# [10] = system: RARb:RXRa (NR concentration 270 nM, RXRa partner concentration 90 nM)
# How it was run: as §1
Sequence,PBM binding z-score [1],PBM binding z-score [2],PBM binding z-score [3],PBM binding z-score [4],PBM binding z-score [5],PBM binding z-score [6],PBM binding z-score [7],PBM binding z-score [8],PBM binding z-score [9],PBM binding z-score [10]
TCTCGGAGGATACGAAAGGTCAGAGCTCGACATC,1.32,1.03,-1.04,-0.436,2.71,3.67,0.308,4.51,0.99,3.69
GGAACGAGGGCAAGTTGGTAGCAGAGTTTGATGG,3.6,2.34,-0.479,-0.423,0.722,0.696,0.853,0.662,-0.182,2.79
CCTACTGGGCCACGAAAGGTCGTTGATTCAGTGA,5.8,5.18,-0.547,-0.744,1.16,2.77,0.256,2.19,-0.764,1.84
CATATAGGGTCAGCTAGGCCAGAGTAGGGACGGC,2.06,2.63,1.01,0.805,1.9,2.17,-0.332,3.31,0.466,3.96
TTACCAAGCTGAGCTGAGGTCGTTGATCCAACTC,-0.796,-0.588,-0.701,-1.02,-1.16,1.06,0.0399,0.708,-1.15,0.0389
CCTTACGGGTCACTGACAGGTTATAGCTTTTGGA,3.62,3.94,-0.188,-0.142,1.82,3.38,-0.201,4.13,0.634,3.74
CGAACGAAGGCATGAGTTGATAGCAAATGCCGAT,-0.501,-0.459,-1.26,-0.962,-0.786,-0.575,-0.461,-0.544,-0.843,-0.545
GCTAGCAGGCTATTTGGGTCACTCAATGACGGGC,3.1,3.87,-0.208,-0.897,0.28,0.435,-0.454,1.01,-0.508,1.27
AGAACCAGGGCACGCTGAGTTGATAGCAGAGTAG,4.22,3.95,0.0191,-0.605,-0.0465,0.357,-0.341,0.14,-0.234,1.34
TGAATGAGGTAATAAGATCAGGGAACGTTGCAAA,0.356,1.03,0.129,-0.853,-0.59,-0.275,-0.242,-0.0415,-0.474,-0.231
ATCTCTAGGTAACCAAGTTCACTGAATGCCGAAC,3.89,3.32,0.487,1.47,1.17,3.1,3.34,1.64,0.615,1.9
TAGCCTAGATCATGGGCCAGTATACCACGCGAAC,0.188,0.69,-0.074,-0.614,-1.13,-0.835,-0.709,-0.943,-0.47,-0.479
CCTACTGGGCCAATCAGAGGTCATTGATCATATG,4.6,4.19,1.25,0.284,4.19,5.06,3.38,5.18,0.519,3.27
ACTAGCAGGCCAAGTTTGGCTCACTCAAACAAAG,0.281,0.0532,-0.751,-1.04,-0.78,-0.576,-0.582,-0.454,-0.674,0.218
GCTGCTAGATCAACTGATGGTCAGCTAAAGCTCG,-0.127,-0.576,-0.911,-0.65,-0.483,-0.788,-0.885,-0.512,-1.53,-0.39
CATAGCAGGCCAGGGTCACTCAAGCATTTCGCTT,1.4,2.14,-0.201,-0.525,1.38,2.93,-0.247,3.63,-0.0529,2.79
TCTAGTTGGTCACGGCGGTCACACACGACGGGTA,2.36,3.13,1.09,1.25,1.16,0.555,0.174,0.871,0.669,2.52
ATCTCTAGGTAAAAGATCAGTGAATCCCGAGGAT,2.47,2.26,1.02,0.762,0.847,-0.177,-0.245,0.0916,0.407,-0.0842
GGTCGGAGGACAAGGTCAGAGCTTTGTCCGTAGA,0.195,1.61,-0.429,-1.06,1.09,1.63,0.0611,1.82,-0.267,3.62

Sequence,PBM binding z-score [1],PBM binding z-score [2],PBM binding z-score [3],PBM binding z-score [4],PBM binding z-score [5],PBM binding z-score [6],PBM binding z-score [7],PBM binding z-score [8],PBM binding z-score [9],PBM binding z-score [10]
TCTTGTAGATCAATAGAGGTTATGAAAGTGCGCT,1.9,1.34,0.208,0.487,0.327,2.9,0.0755,2.04,0.403,1.02
ATCGAAAGGTCGAAGGTGAGTAGACCCACCCGAA,-0.178,1.89,-0.438,0.456,1.74,2.69,0.121,4.23,0.557,3.83
ATCGAAAGGTCGAGGTGAGTATCGAGAAAGGGAA,0.319,2.07,0.156,0.836,1.5,2.44,0.217,3.52,0.474,4.2
TCTTGTAGATCAACAGGAGTTTAAGAAAGATCGA,1.57,0.487,0.0985,0.197,-0.389,0.514,-0.0735,0.201,-0.584,0.0376
TATCGGAGGACACGAAAGGTCAGAGCTCGACATC,0.425,2.37,0.89,0.344,2.86,4.25,0.981,4.73,1.49,4.37
TTGCCTAGGTCATTCAGGGGCCAGTATAGAAAGC,1.9,2.33,0.195,-0.447,2.69,2.63,0.107,4.21,-0.129,3.93
CAAACTAGGTCACCGGAAGGTCTAAGTCCGCATG,8.57,9.1,1.59,1.51,2.47,2.44,0.0604,3.02,0.862,4.37
TCGAGTAGGTTACCAATGGGGCCTTCAGCTTTCT,3.36,2.22,-0.652,-1.23,-0.653,-0.289,-1.01,0.0831,-1.27,0.653
AGAACGAGGGCACGCTGAGTTGATCGCAGAGTAG,4.59,4.13,0.408,-0.362,-0.239,1.53,0.103,0.735,-1.04,2.57
TCATATAGATAAAGGTGAAAGTCGAACGATATGA,2.13,1.9,1.06,1.29,1.18,0.893,-0.0494,1.43,0.832,1.61
AGAACGAGGGCAATGAGCTGATAGCACGGGTGGC,3.25,2.14,0.548,-0.351,-0.0817,0.131,0.0255,0.176,-0.301,2
TCTTGTAGATCAAGCAGGTTAAGAGAGCCTGAGT,1.44,0.423,-0.603,-0.0222,-0.58,0.103,-0.227,-0.116,-0.124,0.0485
ATCTCTAGGTAACGATAGTTCAGTGAATGCAAAT,3.41,3.08,1.42,1.62,0.431,0.926,0.85,0.162,0.352,0.902
CCTACTGGGCCAAAAAGGTCAGTGATGCCGATAA,3.45,3.63,-0.398,-1.18,2.33,2.55,0.561,3.29,1.18,3.67
TCATATAGGTAAAAGGTAAAAGTCGGTGTGGTAA,5.05,4.32,0.348,1.01,1.81,1.39,0.507,1.78,2.04,0.854
ATCTCTAGGTAACCAAATTCAGTGAATGCCGAAC,3.66,2.72,0.888,0.995,0.658,0.0913,0.615,0.166,0.995,0.377
ATATGTAGGCTAAGGGTCATTCAGGTTGGTTCGC,5.51,6.21,1.21,1.43,2.35,4.78,1.76,4.17,0.917,3.36
GCTCGAAGGACAAGGTCAGAGCTTTGTCCGTAGA,-0.135,0.583,-0.7,-0.691,0.73,1.59,-0.626,2.28,-0.618,3.44
GCGACTGGGGCATCAGAAGGTTACCATAACTTAA,3.59,3.39,0.195,-0.175,0.756,0.582,-0.271,0.988,-0.432,1.2
